This is a sample that favours compounds with a hit; in the whole collection about 1.4% have one here.
BRCA1 expr act = BRCA1 expression activation. MCF7-BRCA1-FFLuc reporter, luminescence, 48 h; response scale: scaled: vehicle 0%, 10 µM genistein 100%. Potency, µM (series often up to 46.1 µM), without a hit: top-dose activation, actives largely listed as activators. actives 1.1% (n = 380,000); note: potency is the fitted concentration of half-maximal effect; nearly all actives have a fitted effect of over 80% in size
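Luminescence from a BRCA1-driven firefly luciferase in MCF7 cells was the read-out, taken 15 min after substrate addition following 48 h compound exposure at 37 °C. Data were normalized to a 10 microM genistein control and DMSO vehicle.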
Chronic BCR inh = chronic active BCR signaling inhibition. AID 493014. Potency, µM (top dose mostly 46.1 µM), for the others: at the top dose activity change, negative = inhibition, usual class: inhibitors. ABC-DLBCL IkBa-CBG/CBR reporter, luminescence ratio, 4 h. actives 0.05% (n = 340,000); active = well fitted inhibition curve with a large enough effect in the signal ratio, with a control signal flat, not every such curve was filed as active; inconclusive = small, poorly fitted or top-dose-only effect, or effect the other way, or a change in a side signal; the % refers to the signal ratio;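 note: potency is the fitted concentration of half-maximal effect; plate controls were basal doxycycline-induced cells for no effect and cells given 10 µM MG132 for full effect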
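TMD8 ABC-DLBCL cells carrying doxycycline-inducible green luciferase fused to IkappaBalpha plus unfused red luciferase were exposed to compounds (up to 46 uM) for 4 hrs at 37C. Activity came from the overlap-corrected green/red luminescence ratio.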
Nrf2 ARE act = activators of Nrf2 (ARE) signaling; AREc32 ARE-luciferase reporter (MCF7-derived line), luminescence, 24 h; Potency, µM (series often up to 46.1 µM), without a hit: at the highest dose activation, most hits filed as activators; actives 0.31% (n = 410,000); AID 624171; note: potency is the fitted concentration of half-maximal effect; % of control where 0% means no effect; nearly all actives have a fitted effect of over 65% in size
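AREc32 cells carrying an ARE-driven firefly luciferase reporter were seeded at 1000 cells/well in OPTI-MEM with 5% FBS, then exposed to compound for 24 hr at 37 deg C. Luminescence was read with Steady-Glo after 30 min at RT.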
N370S GC mod = inhibits or activates N370S mutant glucocerebrosidase | P04062 | N370S GC spleen homogenate, 4MU-glucoside fluorescence | Potency, µM (highest dose often 59.4 µM), inactives show at the highest dose activity change, negative = inhibition, usual class: inhibitors | actives 0.092% (n = 330,000);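 note: potency is the fitted concentration of half-maximal effect; 0% = full enzyme activity and -100% = no enzyme basal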
IL-2 act = activators of IL-2; IL-2 activation reporter assay, cell-based qHTS; stimulated with anti-CD3/CD4/CD28 beads; in transgenic mouse T cells; actives 0.065% (n = 360,000); activation, % (series mostly up to about 46 µM); in the data active = activation above about 50%; inconclusive = mostly about 30% to 49%; note: 0% is about no effect
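Quantitative HTS in unstimulated transgenic mouse T cells, with memory T cells as non-tolerant control and PMA/ionomycin as tolerance-bypass control. Compound pretreatment lasted 60 minutes before 18 h bead stimulation; EGFP/DsRed fluorescence read.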
a7 integrin act = activates integrin-mediated alleviation for muscular dystrophy; alpha7betagal myoblasts, beta-gal FDG fluorescence, 48 h; Potency, µM (highest dose often 38.3 µM), without a hit: at the top dose activation, most hits filed as activators; actives 0.064% (n = 350,000); AID 624291;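 note: potency is the fitted concentration of half-maximal effect; 100% = response of the positive control SU9516; nearly all actives have a fitted effect of over 60% in size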
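Alpha7betagal+/- myoblasts (passage 13) were plated 16-24 hr, then exposed to compounds (1:260 dilution of DMSO stock) for 48 hours at 37C. After MPER lysis, β-galactosidase reporter activity was read as FDG fluorescence (ex 480/em 540) after 30 minutes.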
* marks the source's active call; other numbers are inactive results; u = inconclusive; x = not tested or not shown; [ ] = remark or other dose. Unless noted, calls come from the whole dose curve; as a rule, active = well fitted curve in the direction sought with a large enough effect; inconclusive = small, poorly fitted or top-dose-only effect, or another doubt; inactive = no such curve, though single readings can be large; an effect the other way counts as inactive or inconclusive.

SMILES	BRCA1 expr act	Chronic BCR inh	Nrf2 ARE act	N370S GC mod	IL-2 act	a7 integrin act
COc1ccc(CN(C)C(=O)[C@H]2O[C@@H](n3ccc(N)nc3=O)[C@H](O)[C@@H]2O)cc1OC	9.4%	x	-0.4%	x	0.9	x
Cc1cc(C)cc(N=C2NC(=O)/C(=C/c3cccs3)S2)c1	-23.9%	u	2.3%	8.1%	0.2	u
Cn1/c(=N/NC(=O)c2ccccc2Br)sc2ccccc21	10µM*	u	2.3%	2.0%	0.3	32.1%
CN(C(=O)c1ccc2c(Cl)c3c(nc2c1)CCC3)c1ccccc1F	u	x	6.6%	x	x	x
CC1=CC(C)(C)N=C(Nc2ccc(C)cc2)S1	12.6µM*	3.9%	4.7%	-6.2%	0.5	-53.8%
CCOc1ccc(C(=O)CC(Sc2ccc(C)cc2)C(=O)O)cc1 (centres undefined)	-41.3%	u	17.8µM*	12.6%	2.6	-16.3%
O=c1[nH]c2ccccc2nc1/C=C(\O)c1cccs1	66.2%	u	u	-11.7%	147.6*	5.1%
O=c1[nH]c2ccccc2nc1/C=C/c1ccccc1	3.98µM*	u	u	u	0.2	32.5%
CCOC(=O)C(=Cc1ccc(-c2ccsc2C(=O)OC)o1)C(=O)OCC	-62.0%	u	u	-0.3%	-0.2	-61.5%
O=C(NCCc1cccs1)c1cccs1	6.31µM*	u	2.6%	11.6%	-0.7	u
CC(=O)Nc1ccc(Oc2sc(C(=O)c3ccccc3)c(N)c2C#N)cc1	-88.9%	u	8.91µM*	-21.8%	0.9	-34.0%
O=C(CSc1ccc(Cl)cc1)N1CCOCC1	91.9%	1.8%	-1.0%	4.6%	2.3	3.4%
CCOc1ccc(C(C)=O)cc1COc1ccc(-c2nnco2)cc1	-14.2%	u	0.1%	11.2µM*	-1.4	u
O=C(CC(Sc1ccc(Br)cc1)C(=O)O)c1ccc(F)cc1 (centres undefined)	-37.1%	u	u	0.1%	-0.8	-60.6%
CC1CCN(c2ccc3nnc(CCC(=O)NC(C)C)n3n2)CC1	1.1%	-2.5%	-1.1%	-1.0%	-2.4	-10.8%
O=C(NCc1ccccn1)Nc1ccc(Br)cc1Cl	11.2µM*	5.4%	1.7%	0.7%	0.9	-15.3%
O=C(COC(=O)c1ccccc1OCc1cccc(Br)c1)Nc1ccc(Br)cc1	-8.8%	x	x	x	x	x
O=C1N/C(=C\c2nc3ccccc3s2)c2ccccc21	x	-2.5%	x	6.1%	x	x
CN(C)c1ccc(/C=C/c2cc(/C=C/c3ccc(N(C)C)cc3)c3ccccc3n2)cc1	-4.3%	x	x	x	x	x
COc1ccc(CNCc2ccccc2)cc1COc1ccc(NC(C)=O)cc1	0.0%	x	x	x	x	x
CC(=O)c1cccc(NC(=O)c2cc3ccccn3n2)c1	2.51µM*	u	0.7%	-17.5%	-3.1	10.5%
O=C(c1ccc(CSc2ccc(Cl)cc2)cc1)N1CCOCC1	62.6%	-6.9%	7.8%	4.2%	-0.1	-43.5%
Cc1ccc(Oc2ccc(NC(=O)c3ccco3)cc2)cc1	11.2µM*	-2.8%	2.7%	3.1%	1.8	0.0%[7.66 µM]
CC1CCCCN1Cc1c(O)ccc2c(=O)c(-c3ccc(Cl)cc3)coc12 (centres undefined)	10µM*	u	2.3%	-3.1%	0.3	-35.7%
O=c1[nH]c2cc([N+](=O)[O-])ccc2c2cc(Br)ccc12	-56.3%	x	3.16µM*	x	-1.8	2.1%
SMILES	BRCA1 expr act	Chronic BCR inh	Nrf2 ARE act	N370S GC mod	IL-2 act	a7 integrin act
Cn1nc(-c2ccc(F)cc2)nc2c(=O)n(C)c(=O)nc1-2	-79.4%	x	x	x	x	x
O=C(CCCCCBr)N1CCC(CC2CC(c3cccc(Br)c3)=NO2)(C(=O)NCC2CCCCC2)CC1 (centres undefined)	-43.6%	u	4.3%	u	-1.6	-13.1%
OCCNc1c2ccccc2nc2c(F)c(F)c(F)c(F)c12	-57.4%	u	11.2µM*	1.7%	-1.2	-38.2%
Cc1cc(NC(=O)c2ccccc2)ncc1NC(=O)c1cccs1	7.94µM*	1.6%	6.0%	25.8%	-0.2	-4.3%
CCOC(=O)c1ccc(N/C=C\C(=O)c2cccc(OC)c2)cc1	3.55µM*	u	2.8%	-1.2%	-0.8	5.2%
CCCOC(=O)c1c(NC(=O)c2cc3ccccc3c(=O)o2)sc2c1CCC(C)C2 (centres undefined)	x	x	4.7%	x	x	x
O=c1[nH]c(/C(Cl)=C/c2c(F)cccc2Cl)nc2cc(Cl)ccc12	-61.3%	3.4%	17.1%	7.4%	-0.8	6.1%
O=C(/C=C/c1cccc(Oc2ccccc2)c1)N1CCOCC1	8.91µM*	u	6.1%	-5.2%	-3.2	10.2%
CCCC(=O)Nc1ccc(C(=O)COC(=O)C2CC2)cc1	10µM*	1.4%	4.8%	x	2.3	u
CCc1ccc2oc(-c3ccc(C)c(NC(=O)COc4ccccc4Cl)c3)nc2c1	-3.1%	x	x	x	x	x
COc1ccc(S(=O)(=O)N2CCC(C(=O)N[C@@H](C)C(=O)NCc3cccnc3)CC2)cc1	20.2%	x	-0.3%	x	-1.4	1.4%
Fc1ccccc1-c1nc(NCc2ccco2)c2ccccc2n1	-42.0%	u	6.5%	11.2µM*	-3.3	-13.6%
Cc1ccc(S(=O)(=O)N2CCN(c3nc(C(N)=O)nc4ccccc34)CC2)cc1	0.3%	x	x	x	x	x
O=C(CCCc1ccccc1)NCCC1=CCCCC1	3.16µM*	11.6%	2.3%	9.8%	0.3	41.4%
CCN(c1ccccc1)S(=O)(=O)c1ccc(C(=O)N2CCN(c3ccccc3)CC2)cc1	-31.7%	2.2%	2.2%	x	-0.2	-6.2%
CCCCNC(=O)COC(=O)c1ccc(C)c(NC(=O)c2ccco2)c1	0.0%	-1.5%	3.4%	5.2%	0.7	9.2%
CCCSc1nc(C)nc2c1c(=O)n(C)c(=O)n2C	x	u	x	-14.6%	x	x
Cc1ccc(C(=O)OCc2c(C)noc2C)cc1NC(=O)c1ccco1	-61.8%	-8.0%	3.98µM*	3.1%	0.1	3.6%
CN1[C@H](Cc2ccccc2)C=C[C@]1(C)C(=O)NCC1CC1	x	x	x	3.2%	x	x
COc1ccc([C@H]2Cc3cc(O)cc(O)c3C(=O)O2)cc1O	10µM*	-2.1%	23.4%	x	0.9	18.1%
CCc1cc2c(Nc3ccc(O)cc3)nc(C)nc2s1	-66.7%	u	18.4%	20µM*	0.0	1.8%
